We go through 117 compounds from PubChem BioAssay AID488969 (Vanderbilt High Throughput Screening Facility, 2010).

In all, about 110,000 compounds were measured (“z-score”: median about -0.1, highest 2% from about 2 on). This is one part of a sample in which the highest values are shown more often than they occur. The source made the active and inactive calls.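 The calls were made as follows: active = z-score in the third read window above 3 or below -3; inactive = the rest.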

In the assay the target is Metabotropic glutamate receptor 8 (Rattus norvegicus) (UniProt P70579). Description: rat mGluR8 modulators via GIRK flux, primary screen, cell-based, thallium flux, HTS (AID 488969). The settings on record: HEK293 rat mGluR8, GIRK (G protein-gated inwardly rectifying potassium channel) thallium flux, FluoZin2; at 10 µM; stronger effect = higher value; submaximal glutamate (EC20) added with thallium.
Sequence of Metabotropic glutamate receptor 8 (Rattus norvegicus) (P70579 whole entry, looked up): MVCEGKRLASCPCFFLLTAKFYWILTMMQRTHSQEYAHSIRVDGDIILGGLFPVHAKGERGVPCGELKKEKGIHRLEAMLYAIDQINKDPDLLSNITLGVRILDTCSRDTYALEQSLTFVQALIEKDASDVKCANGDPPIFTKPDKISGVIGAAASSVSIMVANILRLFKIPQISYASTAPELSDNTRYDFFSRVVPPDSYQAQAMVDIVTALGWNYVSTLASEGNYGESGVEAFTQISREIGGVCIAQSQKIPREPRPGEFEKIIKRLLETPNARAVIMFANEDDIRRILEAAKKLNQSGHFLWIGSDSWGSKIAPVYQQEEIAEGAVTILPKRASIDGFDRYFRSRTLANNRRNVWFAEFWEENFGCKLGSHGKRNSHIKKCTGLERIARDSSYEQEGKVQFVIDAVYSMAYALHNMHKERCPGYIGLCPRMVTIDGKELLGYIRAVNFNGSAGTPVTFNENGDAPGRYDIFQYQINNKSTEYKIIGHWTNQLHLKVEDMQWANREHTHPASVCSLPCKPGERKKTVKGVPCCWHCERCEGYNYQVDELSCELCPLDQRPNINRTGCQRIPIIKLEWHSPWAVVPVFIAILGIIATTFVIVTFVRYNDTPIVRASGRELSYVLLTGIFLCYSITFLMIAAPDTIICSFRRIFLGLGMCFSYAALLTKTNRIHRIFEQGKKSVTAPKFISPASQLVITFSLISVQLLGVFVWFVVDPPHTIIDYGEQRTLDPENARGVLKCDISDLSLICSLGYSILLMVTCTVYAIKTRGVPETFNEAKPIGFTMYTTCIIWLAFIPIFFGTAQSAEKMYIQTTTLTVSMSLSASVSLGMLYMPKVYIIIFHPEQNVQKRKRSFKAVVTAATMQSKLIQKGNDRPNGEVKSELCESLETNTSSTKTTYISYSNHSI
Turning to `CCC(=O)NC(=S)Nc1ccccc1C(=O)OC`, the z-score was -0.308.

`CCOc1cc(C)c(S(=O)(=O)NC2CCCCC2)cc1C`: the z-score is -0.571.

For the compound `CC(C)C(=O)Nc1ccc(-c2csc(-c3ccccc3)n2)cc1`, the z-score is -0.165. For the compound `COc1cc(C)nc(OCCNS(=O)(=O)c2cc(C)ccc2C)n1`, the z-score worked out at 0.217. `O=C(N1CCOCC1)N1CCN(C(=O)N2CCOCC2)CC1` returned a z-score of -0.108.

As for `CCn1cc(C(=O)O)c(=O)c2cc(F)c(N/N=C/c3ccccc3)cc21`, the z-score was -0.559. `COc1ccccc1N1CCN(C(=O)Cn2c(=O)[nH]c3ccsc3c2=O)CC1` gave a z-score of -0.563.

In the case of `Cc1cccc(NC(=S)NCCN2CCOCC2)c1C`, the z-score is -0.235. `O=C(N/N=C\c1ccc(Sc2ccccn2)o1)c1cccc(F)c1` came in with a z-score of -0.471. The result for `O=C(NC1CCCCC1)c1ccccc1-c1ccccc1` reads -0.176; that for `O=C(NNc1nc2ccccc2s1)c1ccc(F)cc1`, 0.186; that for `C=C(C)CNC(=S)N/N=C/C1=CCC2CC1C2(C)C` (configuration not stated), 0.611. On to `CC1(C)CC(=O)N(CC(=O)O)c2ccccc2S1(=O)=O`, for which the z-score was -0.22.

Consider `COC(=O)c1sc(NC(=S)NC(=O)c2cccc(C)c2)nc1C`, for which the z-score is 4.51 (active). The result for `O=S(=O)(Nc1ccc(N=Nc2ccccc2)cc1)c1ccccc1` reads -0.241; that for `Cc1[nH]n(-c2ccc(Cl)cc2)c(=O)c1/C=N/c1nnc(-c2ccccc2)s1`, 8.81 (active). `Cc1cc(C)[n+](-c2ccc(F)cc2)c2[nH]c(=O)[nH]c(=O)c12`: the z-score is 0.407. The compound `CCOC(=O)C(CC)Sc1nnc2c3cc(C)ccc3n(C)c2n1` (configuration not stated) returned a z-score of -0.798. The result for `Cc1cc(S(=O)(=O)N2CCN(c3ccc(F)cc3)CC2)c(C)s1` reads -0.128. Regarding `COc1cccc(Nc2cc(C)nc3ccccc23)c1`, the z-score was determined as 2.53. On to `COc1ccc(C)cc1NC(=O)CSc1nnc(-c2ccccn2)n1Cc1ccco1`, for which the z-score was 0.359.

As for `CC12CC(c3ccccc3O1)N(C(=O)c1ccco1)C(=S)N2c1ccc(F)cc1` (configuration not stated), the z-score was -0.812. Regarding `Cc1nn(C)c(C)c1CNC(=O)c1nn2c(c1Cl)NC(c1cccs1)CC2C(F)(F)F` (configuration not stated), the z-score was -0.0188. In the case of `CC1=CC(C)(C)N(C(=O)CN2C(=O)c3ccccc3C2=O)c2ccc(C)cc21`, the z-score is 0.455. The result for `COC(=O)c1ccccc1NC(=O)c1cc(-c2ccc(O)cc2)on1` reads -0.322. The result for `CC1CCCCN1CCNc1nc(=S)[nH]c2ccccc12` (configuration not stated) reads -0.105; that for `CC(C)(C)c1csc(NC(=O)c2ccc3nccnc3c2)n1`, 5.29 (active); that for `CNc1ccc(Br)cc(C(=O)/C=C/c2cccc(OC)c2)c1=O`, -0.351.

In the case of `COC(=O)C1CCN(C(=O)COc2cc3sc(C)nc3c3sccc23)CC1`, the z-score is -1.34. The compound `Brc1ccc(C2=CC(c3cccs3)n3ncnc3N2)cc1` (configuration not stated) showed a z-score of -1.55. The result for `CCC(COC(=O)Nc1cccc(C)c1C)NC(=O)OCC(C)C` (configuration not stated) reads -0.549; that for `Cc1cc(C)nc(N2CCCC(C(=O)NCCc3ccccc3F)C2)n1` (configuration not stated), -0.306; that for `O=C(Nn1c(SCc2ccccc2F)nc2ccsc2c1=O)c1ccccc1`, -0.0125.

As for `O=C(COC(=O)c1ccccc1NC(=O)c1ccccc1)c1ccc([N+](=O)[O-])cc1`, the z-score was -0.202.

Regarding `COc1cccc(C(=O)NC(=S)N2CCN(c3ccc(C(F)(F)F)cc3[N+](=O)[O-])CC2)c1`, the z-score was 4.68 (active). Regarding `CC(CNC(=O)c1cc(Cl)ccc1[N+](=O)[O-])NC(=O)c1cc(Cl)ccc1[N+](=O)[O-]` (configuration not stated), the z-score is -0.0709. With `CCC(Sc1nc2ccc(C)cc2[nH]1)C(=O)O` (configuration not stated), the z-score is 0.179. The result for `NS(=O)(=O)c1ccc(Cc2ncc(C(F)(F)F)cc2Cl)s1` reads 1.4; that for `CC(=O)NCCn1c(SCC(=O)NCC2CCCO2)nc2ccccc2c1=O` (configuration not stated), 0.564; that for `FC(F)(F)c1cnc(NNC(=S)Nc2ccccc2Cl)c(Cl)c1`, 5.28 (active). The result for `CN(C1CCS(=O)(=O)C1)S(=O)(=O)c1ccc(C2CCCCC2)cc1` (configuration not stated) reads 0.314; that for `Cc1ccccc1/C=c1\s/c(=C\C(=O)C(C)(C)C)[nH]c1=O`, 5.84 (active); that for `COC(=O)c1ccc(NC(CC(C)C)C(=O)OC)c([N+](=O)[O-])c1` (configuration not stated), 1.05. Under `Cc1cc(=O)n2[nH]c(C)c(-c3ccccc3)c2n1` stands -0.675; under `CC(=O)c1cccc(NC(=O)C2CCCN2S(=O)(=O)c2cccc3cccnc23)c1` (configuration not stated), 4.14 (active). Turning to `CCc1ccccc1N(CC)C(=O)CCc1nc(-c2ccc(C)cc2)no1`, the z-score is -0.0345. On to `Cc1ccccc1C(=O)N1CCN(c2ccc([N+](=O)[O-])c(NCc3cccnc3)c2)CC1`, for which the z-score is -0.418. The result for `COc1cc(NC(=O)c2cccnc2Sc2ccc(Cl)cc2)cc(OC)c1OC` reads -0.134; that for `COc1cccc(/C(O)=C2/C(=O)C(=O)N(Cc3ccco3)C2c2ccncc2)c1` (configuration not stated), -0.192. Under `Cc1nn(CCc2n[nH]c(=S)n2C2CCCCC2)c(C)c1Br` stands -0.451; under `CCn1c2ccccc2c2cc(NC(=O)C/C(C)=N/NC(=O)c3ccccc3N)ccc21`, -0.0756; under `O=C(Oc1c(Cl)cc(Cl)c2cccnc12)c1cccs1`, 2.7. `COC(=O)c1ccccc1NC(=O)C1CC(=O)N(c2ccccc2)C1` (configuration not stated) returned a z-score of -0.0106.

Regarding `COC(=O)C1=C(C)NC(C)=C(C(=O)OC)C1c1ccc(OC(=O)c2ccco2)cc1`, the z-score is -0.519. The result for `O=C(NNS(=O)(=O)c1cccc(Cl)c1Cl)c1cccc(S(=O)(=O)N2CCOCC2)c1` reads -0.174; that for `O=C(Nc1nc2ccc(Cl)cc2s1)c1ccco1`, -0.371. Under `O=C(CN1CCCC1)Nc1ccc(Oc2ccc(NC(=O)CN3CCCC3)cc2)cc1` stands 2.7.

On to `COc1ccc(-c2cc(CNC(=O)CCl)on2)cc1`, for which the z-score was -0.113.

`COc1ccc2cnn(Cc3ccccc3)c(=O)c2c1OC` yielded a z-score of 0.037. Under `Cc1cccc(-c2n[nH]c(=S)n2/N=C/c2ccc(C)o2)c1` stands 0.433; under `O=C(Oc1c(Cl)cc(Cl)c2cccnc12)N1CCOCC1`, -0.0144; under `Cc1ccc(/C=N/NC(=O)c2cccs2)s1`, 1.3. Under `O=[N+]([O-])c1ccc(Cl)c(/C=N/N2CCN(c3ccccc3)CC2)c1` stands -0.188; under `O=C1/C(=C\c2ccccn2)SC(=S)N1Nc1ncc(C(F)(F)F)cc1Cl`, 3.17 (active); under `CC(C)=C1SC(N2CCCCC2)=NC1=O`, 1.93. The result for `CCCOc1cccc(C(=O)NC(=S)Nc2ccccc2)c1` reads 0.0309. In turn, `CCN(CC)S(=O)(=O)c1ccc(NCc2ccccc2)nc1` showed a z-score of -0.962.

Take `Cc1ccc(C(=O)NC(=S)Nc2ccccc2C(F)(F)F)cc1`: the z-score was 6.32 (active).

For the compound `Cc1ccc(C(=O)CSc2nnc(COc3ccc(C#N)cc3)n2-c2ccccc2)cc1`, the z-score is 0.655.

Take `O=CN1CCN(C(C(=O)NC2CCCC2)c2ccc(Cl)cc2)CC1` (configuration not stated): the z-score is 0.0147.

Regarding `Cc1ccc(NC(=O)C(NC2CCCc3ccccc32)c2ccccc2)cc1Cl` (configuration not stated), the z-score was -0.174. The result for `Cc1cc(C(=O)CSc2n[nH]c(N)n2)c(C)n1-c1cc(F)ccc1F` reads 6.6 (active). As for `O=C(NC(=S)N1CCCc2ccccc21)c1ccccc1`, the z-score is 4.54 (active). The result for `CCN(CC)S(=O)(=O)c1ccc(NC(=O)COC(=O)c2ccc(-n3nc(C)cc3C)cc2)cc1` reads 0.0126.

`Cc1cc(-c2ccc(F)cc2)nc2cc(C(N)=O)nn12` gave a z-score of 0.242. Under `Brc1ccc(-c2csc(-c3ccncc3)n2)cc1` stands 0.161; under `COc1ccccc1NC(=O)CS(=O)(=O)c1cccc2nsnc12`, 1.99. For `CSc1nc(Sc2ccccc2)c2ccccc2n1`, the z-score was 4.56 (active). In the case of `CCOC(=O)N1CCN(C(=O)CN(C2CCCCC2)S(=O)(=O)c2ccc(F)cc2)CC1`, the z-score is 0.315. In the case of `Cc1cc(Cl)ccc1NC(=S)NCC(C)C`, the z-score was -0.0377. Under `CCc1ccc(C(C)NC(=O)/C=C/c2ccc(Br)cc2)cc1` (configuration not stated) stands -0.0914; under `O=C(Nc1cccnc1)c1cc(-c2ccccc2)on1`, -0.466; under `O=C1CC(c2ccccc2)CC(O)=C1C=NCc1ccccc1` (configuration not stated), -0.229.

For `COc1ccc(Nc2ncnc3ccccc23)c(OC)c1`, the z-score is -0.192.

With `CCOc1ccccc1NC(=O)Cc1c(F)cccc1Cl`, the z-score turned out to be -0.491. For `Cc1ccc(C)c(-n2ccnc2SCC(=O)O)c1`, the z-score was -0.0351. Under `CCOc1cc2[nH]c(=S)n(CCN3CCC(C)CC3)c(=O)c2cc1OCC` stands 0.809. In the case of `CCCCn1c(-c2csc(CC)c2)n[nH]c1=S`, the z-score was found to be 2.15. `CCOC1CC(C)(C)NC(=S)N1` (configuration not stated): the z-score is -0.234. The result for `COc1cc(CNc2ccccc2SC)ccc1O` reads 1.58; that for `COc1ccccc1NC(=O)CSc1ccc2nnc(-c3cccnc3)n2n1`, -0.277.

Take `COc1ccc(NC(=O)Nc2ccc(Br)cn2)cc1OC`: the z-score was -0.221. Under `O=C(COc1ccccc1O)Nc1ccc(Cl)cc1` stands -0.0165; under `CC(C)(C)c1ccccc1OCCN1CCCC1`, -0.516; under `O=S(=O)(c1ccc(F)cc1)N1CCN(c2ncnc3c2cnn3-c2ccccc2)CC1`, 2.11. `CCOC(=O)C(NC(=O)CC)(N1CCc2ccccc2C1)C(F)(F)F` (configuration not stated) yielded a z-score of -0.138. Take `COc1ccc(S(=O)(=O)N(CCc2ccccc2)CC(=O)N/N=C/c2ccc3c(c2)OCO3)cc1`: the z-score was -0.0021. Turning to `CC(=O)C1=C(c2ccccc2)NC(=S)NC1c1cc(Cl)c(OC(C)C)c(Cl)c1` (configuration not stated), the z-score is 0.616. Under `CC(C)(C)c1ccc(S(=O)(=O)NC(Cc2ccccc2)C(=O)O)cc1` (configuration not stated) stands 0.161; under `COc1ccc2nc(SCC(=O)O)nc(C)c2c1`, -0.216. Under `Cn1cc(CNC(=O)C2CCCCC2)cn1` stands -0.556; under `O=C1CC(c2cccc(Br)c2)c2cc3c(cc2N1)CCC3` (configuration not stated), -0.00205. The result for `CSc1ccc(/C=N/NC(=O)c2sccc2C)cc1` reads -0.312; that for `O=[N+]([O-])c1ccc(NC(=S)NCCc2ccccc2)cc1`, 2.91. As to `Cn1c(-c2ccc(-c3ccccc3)cc2)c[nH]c1=S`, the z-score is 4.21 (active).

`Cc1ccc(NC(=S)NNc2ncc(C(F)(F)F)cc2Cl)c(C)c1` had a z-score of 2.04.

As for `O=C(c1ccco1)N1CCN(c2ccc(Cl)c(Cl)c2)CC1`, the z-score is -0.938. Under `CCOn1c(=O)c(-c2cccs2)[n+]([O-])c2ccccc21` stands -2.21. Under `CCCCNC(=O)CSc1nc2ccc(N3CCOCC3)cc2c(=O)n1CCc1ccccc1` stands 1.19; under `CCSc1nc(N)c(C#N)c(-c2ccco2)c1C#N`, -0.377; under `COc1cccc(C(=O)N2CCN(S(=O)(=O)Cc3ccccc3)CC2)c1OC`, 1.15.

As to `CCN(CC)S(=O)(=O)c1ccc(N2CCCCC2)c(NC(=O)/C(C#N)=C/c2ccc(OC)cc2)c1`, the z-score was found to be -0.0436. The result for `O=C(COc1ccc(Cl)cc1Cl)Nc1ccccn1` reads 1.52. The result for `COc1c(Cl)cc(Cl)cc1CNCCNCC(C)O` (configuration not stated) reads 3.74 (active). Regarding `C=CCc1cccc(/C=N/NC(=O)CCCNc2ccc(C)cc2)c1O`, the z-score is -0.144. Under `Cc1cc(C)n(CC(O)CN(c2ccccc2)S(=O)(=O)c2ccccc2)n1` (configuration not stated) stands -0.261; under `Cc1ccc(C(=O)c2cn[nH]c2-c2cc(Cl)ccc2O)cc1`, -0.48.
